# This is part of a sample that, as a whole, favours compounds with a hit. Of some 79,000 tested, about 15% had one in any assay. Values without a mark were called inactive. Rule as the data show it: active = growth inhibition above about 70%; inactive = the rest.
# Test: NCI Yeast Anticancer Drug Screen. Data for the rad50 strain (AID 155);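 also: 0% = growth of vehicle-only cultures of the same strain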
# Details: S. cerevisiae rad50 strain growth inhibition; at 50.0 µM; stronger effect = higher value
# In short: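 Relative growth inhibition (compound vs vehicle) was measured in yeast with a defined repair-gene alteration.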
row,Compound,growth inhibition
1,O=C(O)CNc1ncnc2[nH]ncc12,7%
2,CCCCCCCC/C=C\CCCCCCCC(=O)OC,33.5%
3,NC(=O)/C(=C\c1ccncc1)c1cccc2ccccc12,-0.55%
4,CC(=O)OCN(C)N=Nc1ccc(C(C)=O)cc1,-4.6%
5,CC(NC(=O)OCc1ccccc1)NC(=O)OC(C)(C)C (stereo not given),-47%
6,N#CC1=C(N2CCCC2)NC(=O)CC1=O,0%
7,Cc1cc([NH-])c([NH-])cc1C.[Cl][Pt+2][Cl],-2.85%
8,CC(=O)CC(=O)Nc1cccc(C)c1,-13.9%
9,Cc1sc2c(c1C)C(=O)c1cccn1-2,4.95%
10,O=C(O)CCC(C(=O)O)N1C(=O)C2C3CCC(C3)C2C1=O (stereo not given),-26%
11,COC(=O)C(=O)c1c(C2CC2)[nH]c2[nH]n(-c3ccccc3)c(=O)c2c1=O,11%
12,CS(=O)(=O)OCC(O)C(O)C(OS(C)(=O)=O)C(O)COS(C)(=O)=O (stereo not given),7.1%
13,O/N=C/c1ncccc1C1OCCO1,9.45%
14,NC(=S)SCCC(=O)N1CCCC1,-1.25%
15,Cc1ccc(NC(=O)C(C)C)cc1,-14%
16,CN(C)NC(=O)Oc1ccc(Cl)cc1,-0.25%
17,CC(C)(C)C([O-])=C1C(=O)c2ccccc2C1=O.CC(C)(C)C([O-])=C1C(=O)c2ccccc2C1=O.CC[O-].CC[O-].[Ti+4],20.1%
18,C[n+]1cccc(C(=O)c2ccccc2)c1,6.4%
19,CC(O[Si](C)(C)C(C)(C)C)[C@H](NC(=O)OCC(Cl)(Cl)Cl)C(=O)O (stereo not given in full),-9.6%
20,O=C1NCC2(CCCCCC2)O1,5.15%

row,Compound,growth inhibition
1,COc1cc([N+](=O)[O-])ccc1NC(=O)C(Br)C(Br)C(=O)O (stereo not given),-6.6%
2,COc1ccc2c(c1)OCCN(C)OC2c1cccc(Cl)c1 (stereo not given),-4.55%
3,O=C(NC1CC1)c1ccccc1,5.8%
4,Nc1ccn(CCC(COCc2ccccc2)COCc2ccccc2)c(=O)n1,35.8%
5,CC(=Nc1cccc2ccccc12)c1c(O)cc(C)oc1=O,20.4%
6,CCCO[C@@H]1[C@@H](OC(C)=O)[C@@H](OC(C)=O)C(C)(C)/C=C/[C@H](C)C(=O)[C@@]2(OC(C)=O)C[C@@](C)(OC(C)=O)[C@H](OC(C)=O)[C@@H]2[C@H]2OC(=O)CC[C@@]12OC(=O)c1ccccc1,-14.7%
7,CC(=O)C1CCC2C3C=C(C)C4=CC(=O)CCC4(C)C3(F)C(=O)CC12C (stereo not given),13.8%
8,Cc1[nH]c2cc([N+](=O)[O-])ccc2c1C,0.45%
9,O=C(O)c1ccc2ccc(F)cc2c1Cc1ccccc1,-4.15%
10,C/C=C/C(=O)Nc1cc(Cl)ccc1C,-1.25%
11,O=C(O)c1cc(=O)[nH]c(SCc2ccc(Cl)cc2Cl)n1,-14.4%
12,OCC1OC(Nc2ccc(F)cc2)C(O)C1O (stereo not given),2.95%
13,FC(F)(F)C(c1ccc(Cl)cc1)c1ccc(Cl)cc1,42.6%
14,Cc1ccc(-n2c(=O)nc([O-])[n+]3ccccc23)cc1,-2.85%
15,COc1ccc(OCC(C)(C)O)cc1,-12.6%
16,CS(=O)(=O)Oc1ncc(Cl)cc1Cl,-15.4%
17,O=S(=O)(Nc1ccccc1)c1cc(O)ccc1O,-3.35%
18,CCCC(=O)C(C)C(=O)CC (stereo not given),-52.1%
19,COc1ccccc1N=NNc1ccc(S(=O)(=O)NC(C)=O)cc1,14.9%
20,COC(=O)CCCCCCCCCCCCC1C=CCC1 (stereo not given),8.9%

# Test: NCI Yeast Anticancer Drug Screen. Data for the mec2-1 strain (AID 157)
# Details: S. cerevisiae mec2-1 strain, at 50.0 µM, stronger effect = higher value
# In short: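 Using mec2-1 yeast: add compound, measure growth, express inhibition versus vehicle-treated cultures.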
row,Compound,growth inhibition
1,O=C(O)CNc1ncnc2[nH]ncc12,-25.1%
2,CCCCCCCC/C=C\CCCCCCCC(=O)OC,43.8%
3,NC(=O)/C(=C\c1ccncc1)c1cccc2ccccc12,-5.1%
4,CC(=O)OCN(C)N=Nc1ccc(C(C)=O)cc1,-11.3%
5,CC(NC(=O)OCc1ccccc1)NC(=O)OC(C)(C)C (stereo not given),-63.5%
6,N#CC1=C(N2CCCC2)NC(=O)CC1=O,-4.4%
7,Cc1cc([NH-])c([NH-])cc1C.[Cl][Pt+2][Cl],-6.4%
8,CC(=O)CC(=O)Nc1cccc(C)c1,-15.7%
9,Cc1sc2c(c1C)C(=O)c1cccn1-2,-27.8%
10,O=C(O)CCC(C(=O)O)N1C(=O)C2C3CCC(C3)C2C1=O (stereo not given),-33.9%
11,COC(=O)C(=O)c1c(C2CC2)[nH]c2[nH]n(-c3ccccc3)c(=O)c2c1=O,20.1%
12,CS(=O)(=O)OCC(O)C(O)C(OS(C)(=O)=O)C(O)COS(C)(=O)=O (stereo not given),1.75%
13,O/N=C/c1ncccc1C1OCCO1,-0.55%
14,NC(=S)SCCC(=O)N1CCCC1,-10.1%
15,Cc1ccc(NC(=O)C(C)C)cc1,-16.6%
16,CN(C)NC(=O)Oc1ccc(Cl)cc1,-0.35%
17,CC(C)(C)C([O-])=C1C(=O)c2ccccc2C1=O.CC(C)(C)C([O-])=C1C(=O)c2ccccc2C1=O.CC[O-].CC[O-].[Ti+4],47.1%
18,C[n+]1cccc(C(=O)c2ccccc2)c1,-4.8%
19,CC(O[Si](C)(C)C(C)(C)C)[C@H](NC(=O)OCC(Cl)(Cl)Cl)C(=O)O (stereo not given in full),-27.8%
20,O=C1NCC2(CCCCCC2)O1,-0.65%

row,Compound,growth inhibition
1,COc1cc([N+](=O)[O-])ccc1NC(=O)C(Br)C(Br)C(=O)O (stereo not given),5.15%
2,COc1ccc2c(c1)OCCN(C)OC2c1cccc(Cl)c1 (stereo not given),-6.45%
3,O=C(NC1CC1)c1ccccc1,1.6%
4,Nc1ccn(CCC(COCc2ccccc2)COCc2ccccc2)c(=O)n1,-13.4%
5,CC(=Nc1cccc2ccccc12)c1c(O)cc(C)oc1=O,12.2%
6,CCCO[C@@H]1[C@@H](OC(C)=O)[C@@H](OC(C)=O)C(C)(C)/C=C/[C@H](C)C(=O)[C@@]2(OC(C)=O)C[C@@](C)(OC(C)=O)[C@H](OC(C)=O)[C@@H]2[C@H]2OC(=O)CC[C@@]12OC(=O)c1ccccc1,-24.2%
7,CC(=O)C1CCC2C3C=C(C)C4=CC(=O)CCC4(C)C3(F)C(=O)CC12C (stereo not given),-12.2%
8,Cc1[nH]c2cc([N+](=O)[O-])ccc2c1C,-35.2%
9,O=C(O)c1ccc2ccc(F)cc2c1Cc1ccccc1,-10.2%
10,C/C=C/C(=O)Nc1cc(Cl)ccc1C,-8.1%
11,O=C(O)c1cc(=O)[nH]c(SCc2ccc(Cl)cc2Cl)n1,14.5%
12,OCC1OC(Nc2ccc(F)cc2)C(O)C1O (stereo not given),-10.4%
13,FC(F)(F)C(c1ccc(Cl)cc1)c1ccc(Cl)cc1,28.8%
14,Cc1ccc(-n2c(=O)nc([O-])[n+]3ccccc23)cc1,-6.85%
15,COc1ccc(OCC(C)(C)O)cc1,-0.4%
16,CS(=O)(=O)Oc1ncc(Cl)cc1Cl,2%
17,O=S(=O)(Nc1ccccc1)c1cc(O)ccc1O,-11.2%
18,CCCC(=O)C(C)C(=O)CC (stereo not given),-26.9%
19,COc1ccccc1N=NNc1ccc(S(=O)(=O)NC(C)=O)cc1,-28.5%
20,COC(=O)CCCCCCCCCCCCC1C=CCC1 (stereo not given),-31.1%
